PBM binding z-score data for 40 sequences are collected here from the supplement of paper PMC6555819.

One experiment relates to PXR:RXRa (NR concentration 270 nM, RXRa partner concentration 90 nM). The experiment in a line: PBM binding z-score (relative to random genomic background probes); higher = stronger binding; sequences stand for … in GC…GCGATTGACAGCGTAGAATGAAGG
In outline:
(§1)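 On custom Agilent 4×180K arrays, double-stranded probes with 34-nt variable regions carried direct-repeat seeds, single-nucleotide variants, half-site ablations or random human genomic background. Ligand-free nuclear receptor dimers were applied for 1 h, and binding was read with antibodies against each partner (one per run). Binding z-scores come from regression-normalized fluorescence, with the random background probes as reference.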
Regarding CCGACTGGGGAAAAGGTTACCATACTCAGTACGA, the PBM binding z-score was 0.978.
The same measure, in the same setting: as for CAAACGAGGGCATGAGTTGATAGCAAATGCCGAT, the figure is 0.572; as for TTACCAAAGTGAGCTGAGGTCGTTGATCCAACTC, 2.11; as for TCGAGTAGGTTAGTGGCATTCAGAATGGCGTCGA, -0.288.
In turn, CCAGACAGGTGAGAAGGTAATTCAGCCTCGATTA returned a PBM binding z-score of -0.0378.
Still for that read-out and setting: the result for CGTCCAAGGTCAGCAGGTCAGTGTAAGCGACGTG reads 3.74; that for GCAGACAGGTGAAACGAAGGTAACTCAGGGTGGC, 0.0362.
Turning to GCGATTGGGGCATCAGCAGGTTACCATAACTTAA, the PBM binding z-score came to 0.113.
Still for that read-out and setting: as for CCTTACGGGTCACTCCGGGTTATAGCATCGGAGT, the figure is 4.6; as for CCTAGCAGGCCTATCTGGGTCACTCAAGGCTTGA, 0.789.
The same measure, in the same setting: as for ACTCGGAGCACAAAGGTCAGAGCTACGCCAGTGA, the figure is 3.62; as for AGAGTGAGGTTAAGATCAGGGAAACAGAATACAT, 1.62.
On the same count and under the same terms, as for CAAACTAGGTCGCGAAAGGTCAAAGTCGAATGAC, the figure is 6.52.
In turn, CAAACTAGGTCTAAGGTCAAAGTCGAGCCAACCA came in with a PBM binding z-score of 4.42.
Still for that read-out and setting: as for GATACAGGGTCAAGGCCAGAGTTCGCGTATTGAT, the figure is 5.07; as for CCTACTAGGCCACGAAAGGTCATTGATTCAGTGA, 5.44; as for AGAATGAGGTTAAGATCAGGGACACAGAATACAT, 1.54.
Still for that read-out and setting: as for TCTTGTAGATCTAGCAGGTTAAGAAAGCCTGAGT, the figure is 0.527; as for CCGAGTAGGTTATAGGGCATTCAGGCAACGGTGA, 0.219; as for TAGCCTAGGTCTTTCAGGGGCCAGTATAGAAAGC, -0.417.
In turn, CCTGGTAGGTCAATGGTCAGCTAAAGCAGCTCGC gave a PBM binding z-score of 1.29.
On the same count and under the same terms, as for CCTACTGTGCCAAGGTCATTGATCAGTCAAAGCA, the figure is 3.87; as for TCTCGTTGGTCAAAGGTCACACACTCGAAATGCG, 5.86; as for TAGCCTAGGTCATTGGGCCACTATAGTACGCATC, 1.63.
Turning to TAGCCTAGGTCATTCAGTGGCCAGTATAGAAAGC, the PBM binding z-score is 1.66.
On the same count and under the same terms, as for TGAATGAGGTTATAAGATGAGGGAACGTTGCAAA, the figure is 0.72.
On the same count and under the same terms, the result for CAAACTAGGCCAAAGGTCAAAGTCGAGCCAACCA reads 5.56; that for GCAGGCAGGTGAAACGCAGGTAACTCAGGGTGGC, -0.0371; that for CTCGAAAGGTCGGTTGAGGTTAGTATACGGATAA, 4.96.
The same measure, in the same setting: as for CCAACTAGGTCAAGGACAGTGAATCTCCGCACGC, the figure is 1.23; as for CCGACTGGGGCATAAAGGTTACCATACCATCCGG, 1.3.
As for ACTAGTTGGTCAGCTGAGGTCAGACACAATTCGG, the PBM binding z-score is 4.31.
Still for that read-out and setting: the result for AGTCAAAGTTCATCTAGGTACCGTAAGATATGCT reads 5.28.
Still for that read-out and setting: the result for CCGACAGGGGCAAAGGTTACCATACTCAGTACGA reads 3.35; that for CCTATTGGGCCATTCAGAGGTCATTGATCATATG, 4.71; that for CCTATTAGTTGACCCTAAGGGCAACCGAAGCTCG, 4.25.
The same measure, in the same setting: the result for AGTCAAAGTTCCCTAGGTAACGTAAGATTCAGCT reads 0.00195; that for TGTAGCAGGCCAGAGGGTCACTCAAGAGGTACGG, 1.39; that for TAGCCTTGGTCAGATCGGGCCAGTATACGCTATA, -0.578.
ATCCCTAGGTAAAGTTCAGTGAAAGATCGATAGA: the PBM binding z-score is 1.63.

Another experiment deals with PXR homodimer (NR concentration 270 nM). Described as above. In outline:
as §1
CCGACTGGGGAAAAGGTTACCATACTCAGTACGA had a PBM binding z-score of -0.181.
Still for that read-out and setting: the result for CAAACGAGGGCATGAGTTGATAGCAAATGCCGAT reads -0.0239; that for TTACCAAAGTGAGCTGAGGTCGTTGATCCAACTC, 0.201; that for TCGAGTAGGTTAGTGGCATTCAGAATGGCGTCGA, -0.134.
On the same count and under the same terms, the result for CCAGACAGGTGAGAAGGTAATTCAGCCTCGATTA reads 0.107.
The same measure, in the same setting: the result for CGTCCAAGGTCAGCAGGTCAGTGTAAGCGACGTG reads 0.447; that for GCAGACAGGTGAAACGAAGGTAACTCAGGGTGGC, -0.595.
Turning to GCGATTGGGGCATCAGCAGGTTACCATAACTTAA, the PBM binding z-score was -0.0157.
Same read-out and setting: as for CCTTACGGGTCACTCCGGGTTATAGCATCGGAGT, the figure is -0.199; as for CCTAGCAGGCCTATCTGGGTCACTCAAGGCTTGA, -0.468.
Still for that read-out and setting: the result for ACTCGGAGCACAAAGGTCAGAGCTACGCCAGTGA reads 0.191; that for AGAGTGAGGTTAAGATCAGGGAAACAGAATACAT, 1.51; that for CAAACTAGGTCGCGAAAGGTCAAAGTCGAATGAC, 2.13.
Same read-out and setting: the result for CAAACTAGGTCTAAGGTCAAAGTCGAGCCAACCA reads 1.59.
In turn, GATACAGGGTCAAGGCCAGAGTTCGCGTATTGAT came in with a PBM binding z-score of 1.99.
Sequence CCTACTAGGCCACGAAAGGTCATTGATTCAGTGA yielded a PBM binding z-score of 1.96.
On the same count and under the same terms, as for AGAATGAGGTTAAGATCAGGGACACAGAATACAT, the figure is 0.664; as for TCTTGTAGATCTAGCAGGTTAAGAAAGCCTGAGT, 0.101.
Same read-out and setting: the result for CCGAGTAGGTTATAGGGCATTCAGGCAACGGTGA reads -0.129; that for TAGCCTAGGTCTTTCAGGGGCCAGTATAGAAAGC, -0.804; that for CCTGGTAGGTCAATGGTCAGCTAAAGCAGCTCGC, 0.146.
The same measure, in the same setting: the result for CCTACTGTGCCAAGGTCATTGATCAGTCAAAGCA reads 1.91; that for TCTCGTTGGTCAAAGGTCACACACTCGAAATGCG, 2.2; that for TAGCCTAGGTCATTGGGCCACTATAGTACGCATC, -0.211.
For TAGCCTAGGTCATTCAGTGGCCAGTATAGAAAGC, the PBM binding z-score is -0.355.
On the same count and under the same terms, the result for TGAATGAGGTTATAAGATGAGGGAACGTTGCAAA reads -0.291.
Same read-out and setting: as for CAAACTAGGCCAAAGGTCAAAGTCGAGCCAACCA, the figure is 0.846; as for GCAGGCAGGTGAAACGCAGGTAACTCAGGGTGGC, -1.2; as for CTCGAAAGGTCGGTTGAGGTTAGTATACGGATAA, 0.435.
Turning to CCAACTAGGTCAAGGACAGTGAATCTCCGCACGC, the PBM binding z-score turned out to be 0.209.
CCGACTGGGGCATAAAGGTTACCATACCATCCGG: the PBM binding z-score is -0.303.
Still for that read-out and setting: as for ACTAGTTGGTCAGCTGAGGTCAGACACAATTCGG, the figure is 0.813.
On the same count and under the same terms, as for AGTCAAAGTTCATCTAGGTACCGTAAGATATGCT, the figure is 5.43; as for CCGACAGGGGCAAAGGTTACCATACTCAGTACGA, -0.101.
Still for that read-out and setting: as for CCTATTGGGCCATTCAGAGGTCATTGATCATATG, the figure is 2.54; as for CCTATTAGTTGACCCTAAGGGCAACCGAAGCTCG, 1.16.
Take AGTCAAAGTTCCCTAGGTAACGTAAGATTCAGCT: the PBM binding z-score is -0.697.
Still for that read-out and setting: the result for TGTAGCAGGCCAGAGGGTCACTCAAGAGGTACGG reads -0.159; that for TAGCCTTGGTCAGATCGGGCCAGTATACGCTATA, -0.538.
Same read-out and setting: as for ATCCCTAGGTAAAGTTCAGTGAAAGATCGATAGA, the figure is 2.29.
